MITF TRPM1 inh: inhibitors of MITF-dependent TRPM1 promoter reporter, primary screen, cell-based, SK-MEL-5, single point, luciferase | SK-MEL-5 TRPM1 promoter luciferase, 24 h | inhibition, % at 12.5 µM | hit rate 0.83% among 330,000 | AID 488899, 2010;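 active = mean inhibition across replicates of 60% or more, whatever share of single replicates reaches that level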
Shn3 inh set2: reduction of Shn3 3'UTR firefly luciferase signal, primary screen, Schnurri-3 inhibitor project, cell-based, Clone20 osteoblasts, set 2. Clone20 osteoblast Shn3 3'UTR firefly luciferase, 24 h. inhibition, % at 12.5 µM. hit rate 0.52% among 360,000;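 active = mean inhibition of at least 75% with every replicate also reaching 75%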
TWEAK Fn14 block: inhibitors of TWEAK-Fn14 signaling, primary screen, luciferase reporter cells, uHTS; hit rate 2% among 360,000; inhibition, % at 10 µM; TWEAK-stimulated Fn14 reporter cells, luciferase luminescence, 8 h; AID 1159606, 2016; in the data active = inhibition above about 50%
Peg3 prom inh: Peg3 promoter-driven luciferase inhibitors, primary screen, cell-based, HeLa, luciferase luminescence | HeLa PEG-Prom luciferase reporter, overnight | AID 588405, 2011 | hit rate 1.7% among 360,000 | inhibition, % at 20 µM;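 active = inhibition of at least 50% at 20 µM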
TROY signal inh: inhibitors of TROY-driven NF-kB signaling, primary screen, Q293 LMP1-TROYcd cells, NF-kB luciferase, uHTS; Q293 LMP1-TROYcd NF-kB luciferase reporter, 4 h; inhibition, % at 10 µM; hit rate 0.98% among 360,000; AID 1347056, 2019;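 active = compounds whose plate-normalised and pattern-corrected inhibition of the luciferase reporter signal at the single screening dose is 50% or more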
EBV LMP1 NFkB: EBV LMP1-driven NF-kappaB luciferase reporter inhibitors, primary screen, cell-based, luminescence, single point. LMP1-induced NF-kappaB luciferase reporter cells. AID 504558, 2011. inhibition, % at 12.5 µM. hit rate 0.69% among 350,000; in the data active = inhibition above about 41%
Numbers stand for hits; – = inactive; · = no result given. Hits are enriched below; roughly 4.1% of the tested compounds scored in any of these assays.

SMILES | MITF TRPM1 inh | Shn3 inh set2 | TWEAK Fn14 block | Peg3 prom inh | TROY signal inh | EBV LMP1 NFkB
CCOc1ccc(S(=O)(=O)N2CCC(C(=O)NCCc3ccc(S(N)(=O)=O)cc3)CC2)cc1 | – | – | – | – | – | 49
COC(=O)[C@]1(Cc2ccccc2)N[C@H](CN(C)C(=O)C2CCCCC2)[C@@H]2C(=O)N(Cc3ccccc3)C(=O)[C@@H]21 | – | – | – | – | – | –
O=C1c2cccnc2-c2ncccc21 | – | – | – | – | – | –
CN(C)CCOc1nc(-c2ccccc2)nc2c1oc1ccccc12 | – | – | – | 99.8 | – | –
Cc1c(NC(=O)/C(=C/c2cccs2)NC(=O)c2ccccc2)c(=O)n(-c2ccccc2)n1C | – | – | – | – | – | –
COc1ccc(CC(C(=O)Nc2cccc(F)c2)c2nn[nH]n2)c(OC)c1 (stereo unspecified) | – | – | 51 | – | 65 | –
O=Cc1cn(-c2ccccc2)nc1-c1ccc(F)cc1 | – | – | – | – | – | –
O=C(Nc1ccc2c(c1)OCCO2)c1ccccn1 | – | – | 79 | – | 57 | 48
CN(C)CCCNc1nc2cc(-c3cccc(C(F)(F)F)c3)sc2c(=O)n1C | · | – | – | 96 | – | ·
CCCCC(=O)NC(c1cccc([N+](=O)[O-])c1)c1ccc2cccnc2c1O (stereo unspecified) | – | 89 | – | 58 | – | 50
Fc1ccccc1-c1nc(NC2CCCC2)c2ccccc2n1 | – | – | – | – | – | –
CC1CCN(Cc2ccc(-c3nnn(CC(=O)Nc4ccccc4Cl)n3)cc2)CC1 | – | 87 | – | – | – | –
COc1ccc(COc2ncnc3ccc(Br)cc23)cc1F | – | – | – | – | – | –
COc1ccc(OC)c(N=C(N)N=C(N)N)c1 | – | – | – | – | – | –
CC(C)(CNC(=O)Cc1ccc(Br)cc1)N1CCOCC1 | – | – | – | – | – | –
CCN1CCN(c2c(C=O)c(Cl)nc3ccc(OC)cc23)CC1 | – | – | 56 | – | – | –
CN(C)c1ncnc2c1C(c1ccccc1)C(C)(C)O2 (stereo unspecified) | – | 96 | – | – | – | –
CN(Cc1ccccc1Cl)C(=O)C1CCC(=O)N(C2CCCCCC2)C1 (stereo unspecified) | – | – | – | – | – | –
CC(C)C[C@H](NC(=O)c1nc[nH]c1C(=O)N[C@@H](CCCCNC(=O)OC(C)(C)C)C(=O)OC(C)(C)C)C(=O)OC(C)(C)C | – | – | – | – | – | –
O=C(NNc1ccc(O)cc1)c1ccc(Br)cc1 | – | – | – | – | – | –
CCc1ccc2nc(N(CCCN(C)C)C(=O)c3ccc(S(=O)(=O)N(C)C4CCCCC4)cc3)sc2c1 | 96 | – | – | 79 | – | –
CC(C)N(C)c1ncnc2c1ncn2[C@H]1CN(C2CCCC2)C[C@@H](CO)O1 | · | – | – | – | – | ·
C[C@@H]1CN([C@H](C)CO)C(=O)c2c(c3ccccc3n2C)-c2ccccc2CO[C@H]1CN(C)Cc1ccc(-c2ccccc2)cc1 | · | – | – | 83.0 | – | –
CCN(CC(=O)Nc1cccc(F)c1)CC(=O)Nc1ccc2c(c1)OCCO2 | · | – | – | – | – | –
CN(C)CCCNC(=O)/C(=C/c1ccc(-c2ccc([N+](=O)[O-])cc2)o1)NC(=O)c1ccccc1 | – | – | – | – | – | –
SMILES | MITF TRPM1 inh | Shn3 inh set2 | TWEAK Fn14 block | Peg3 prom inh | TROY signal inh | EBV LMP1 NFkB
CCCCN(C)CCNC(=O)CN1C(=O)CSc2ccc(S(=O)(=O)N3CCCCC3)cc21 | – | – | – | – | – | –
COc1cc(CNc2ccc3[nH]c(=O)[nH]c3c2)ccc1OCc1ccccc1Cl | – | – | 53 | – | – | –
O=C(Nc1ccc(N2CCCCCC2)cc1)c1ccccc1Cl | – | – | – | – | – | –
COc1cc(/C=N/NS(=O)(=O)c2ccc(C)cc2)ccc1OCc1cccc(C(=O)O)c1 | 78 | – | – | – | – | 73
CCc1ccc(NC(=O)c2ccc(NC(=O)C3CCCO3)cc2)cc1 (stereo unspecified) | – | – | – | – | – | –
CCCC(C)NC(=O)Cc1ccc(S(=O)(=O)N2CCOCC2)s1 (stereo unspecified) | – | – | – | – | – | –
